# Assay results taken from PubChem BioAssay (NCATS).
# Where “and” joins values, the source holds several entries; their conditions need not be identical. Equal entries are not always repeated. Results filed as inconclusive are left out. A call without a number means that no potency is given here. More than one record can exist for a structure, and the calls need not agree. Calls of active or inactive are those of the source. Unless noted, calls follow the shape of the dose curve; as a rule, active = well fitted curve in the direction sought with a large enough effect; inconclusive = small, poorly fitted or top-dose-only effect, or another doubt; inactive = no such curve, though single readings can be large; an effect the other way counts as inactive or inconclusive.
# What was measured:
# [1] = target: Beta-2 adrenergic receptor (Homo sapiens) (UniProt P07550); test: qHTS validation assay of beta-arrestin-biased ligands of beta2-adrenergic receptor (AID 485366)
# Method in brief: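 Tango cells expressing recombinant beta2-AR and beta-arrestin with tTA-driven luciferase, in DMEM with 1% FBS. Compounds were titrated up to 46 microM for 18 hr at 37 degrees C. Luminescence was read 15 min after substrate; curves were fitted and class-assigned.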
# [2] = Quantitative high throughput screen for delayed death inhibitors of the malarial parasite plastid, 96 hour incubation (AID 488745); also: nearly all actives have a fitted effect of over 70% in size; also: potency is read from the fitted curve at half-maximal effect
# Method in brief: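 Growth of reporter-bearing P. falciparum in red cells is measured after 96 h with compound, covering two erythrocytic cycles. Luminescence from the integrated luciferase serves as the growth signal.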
# [3] = Quantitative high throughput screen for delayed death inhibitors of the malarial parasite plastid, 48 hour incubation (AID 488752); also: nearly all actives have a fitted effect of over 65% in size; also: potency is read from the fitted curve at half-maximal effect
# Method in brief: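 One parasite generation (48 h, 37 C, 5% CO2) of luciferase-reporter P. falciparum in erythrocytes is run with test compound; decreased luminescence indicates inhibited growth.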
# [4] = target: Thioredoxin reductase 1, cytoplasmic (Rattus norvegicus) (UniProt O89049); test: qHTS Assay for Substrates of Mammalian Selenoprotein Thioredoxin Reductase 1 (TrxR1) (AID 488772);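 also: NADPH fluorescence in the first read after selenite addition and not the 8 min delta; series mostly up to about 57 µM; a drop in NADPH fluorescence below the no-compound background marks a TrxR1 substrate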
# Method in brief: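 Quantitative HTS in Tris-HCl buffer at pH 7.5 with EDTA and Tween-20, using rat TrxR1, 400 uM NADPH and 400 uM selenite (final). A fall in initial NADPH fluorescence relative to background marked substrate behaviour.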
# [5] = target: Thioredoxin reductase 1, cytoplasmic (Rattus norvegicus) (UniProt O89049); test: qHTS Assay for Inhibitors of Mammalian Selenoprotein Thioredoxin Reductase 1 (TrxR1) (AID 488773); settings: Potency: inhibition; also: nearly all actives have a fitted effect of over 40% in size; also: potency is read from the fitted curve at half-maximal effect
# Method in brief: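 Steps: enzyme (90 nM) plus NADPH (400 uM final), 5 min at ~22 deg C; compound added, 15 min; selenite (400 uM final) added; fluorescence followed for 8 min. Concentration-response curves derived from the normalized delta values.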
# [6] = target: Flap endonuclease 1 (Homo sapiens) (UniProt P39748); test: qHTS Validation Assay for the Inhibitors of Human Flap endonuclease 1 (FEN1) (AID 488816); also: potency is read from the fitted curve at half-maximal effect
# Method in brief: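 FEN1, dispensed as a 10 nM reagent, was preincubated with pin-transferred compounds for 15 min at room temperature before substrate was added (50 nM final). Plates were read at 0 and 15 min, and a four-parameter Hill equation was fitted to the concentration-response data.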
# [7] = target: M-phase phosphoprotein 8 (Homo sapiens) (UniProt Q99549); test: qHTS Validation Assay for Inhibitors for MPP8 Chromodomain Interactions with Methylated Histone Tails (AID 488949); also: nearly all actives have a fitted effect of over 55% in size; also: potency is read from the fitted curve at half-maximal effect
# Method in brief: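 MPP8 (50 nM) was preincubated with biotinylated H3(1-18)K9me3 peptide (50 nM) in PBS pH 7.4, 0.01% Tween-20 for 30 min at room temperature, then with compounds for 30 min; binding was detected by AlphaScreen.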
# [8] = target: Methanococcus maripaludis chaperonin (MmCpn) (UniProt Q6LX38); test: High-Throughput Screening for Modulators of Cytosolic Chaperonin Activity: MmCpn Primary Screen (AID 488978);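 also: 50 nM MmCpn enzyme hydrolysing 30 µM ATP at 37 °C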
# Method in brief: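 MmCpn (50 nM final) was preincubated with compound 5 min at RT, then 30 uM ATP (final) was added and the reaction ran 10 min at 37C. ADP produced was detected by Transcreener HTRF (ex 320 nm; em 590/665 nm).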
# [9] = target: Thyrotropin receptor (Homo sapiens) (UniProt P16473); test: qHTS Assay for Antagonists of the Thyroid Stimulating Hormone Receptor (AID 488980); also: series mostly up to about 58 µM
# Method in brief: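 HEK293 cells transfected with human TSHR, suspended in HEPES-buffered HBSS with 70 uM RO 20-1724, were treated with compounds plus TSH at EC80 (4 nM final). cAMP was measured by competitive HTRF (cryptate anti-cAMP antibody, cAMP-d2 acceptor).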
# [10] = target: D(1A) dopamine receptor (Homo sapiens) (UniProt P21728); test: HTS Assay for Allosteric Agonists of the Human D1 Dopamine Receptor: Primary Screen for Agonists (AID 488981)
# Method in brief: (§1)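 Tetracycline-induced HEK293 T-REx cells force-coupled to calcium signalling were incubated overnight at 30 C and dye-loaded at room temperature. Calcium flux over 180 s after compound addition flagged agonists; a further 180 s read after EC20 dopamine flagged potentiators.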
# [11] = target: D(1A) dopamine receptor (Homo sapiens) (UniProt P21728); test: HTS Assay for Allosteric Agonists of the Human D1 Dopamine Receptor: Primary Screen for Potentiators (AID 488982)
# Method in brief: as §1
# [12] = target: D(1A) dopamine receptor (Homo sapiens) (UniProt P21728); test: HTS Assay for Allosteric Agonists of the Human D1 Dopamine Receptor: Primary Screen for Antagonists (AID 488983);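 also: calcium flux response to an EC80 dopamine challenge measured with no-wash dye; nearly all actives have a fitted effect of over 65% in size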; also: potency is read from the fitted curve at half-maximal effect
# Method in brief: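 Screening of inducible HEK293 T-REx D1 cells: compound first, EC80 dopamine 180 s later, each phase read kinetically for calcium over 180 s.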
# [13] = Validation screen for small molecules that induce genotoxicity in human embryonic kidney (HEK293T) cells expressing luciferase-tagged ELG1 (AID 493106)
# Method in brief: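 Reporter-gene quantitative HTS in HEK293T cells carrying luciferase-tagged ELG1, whose level climbs under genotoxic stress. Compound exposure lasts 16 hr at 37 °C before luciferase detection.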
# [14] = target: Thyrotropin-releasing hormone receptor (Homo sapiens) (UniProt P34981); test: qHTS for Small Molecule Agonists and Allosteric Enhancers of Human TRH Receptor: Validation Screen for Agonists (AID 493127;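 active = calcium activation more than 3 SD above the typical response in the agonist read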;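 also: intracellular calcium rise by fluo-8 fluorescence before TRH EC20 addition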); settings: TRH receptor agonist cell assay; at 2 µM; stronger effect = higher value
# Method in brief: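 Gq-coupled calcium mobilization in TRHR cells after compound addition, monitored kinetically with fluo-8 dye on an FDSS reader.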
# [15] = target: Chromobox protein homolog 1 (Homo sapiens) (UniProt P83916); test: qHTS Validation Assay for Inhibitors of HP1-beta Chromodomain Interactions with Methylated Histone Tails (AID 488953); also: nearly all actives have a fitted effect of over 50% in size; also: potency is read from the fitted curve at half-maximal effect
# Method in brief: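 Measured as loss of AlphaScreen luminescence from streptavidin donor and nickel acceptor beads (10 ug/mL final) bridging HP1-beta and biotin-H3(1-18)K9me3, each 50 nM. Compounds met the preassembled complex for 30 min at RT.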
# [16] = target: Transient receptor potential cation channel subfamily V member 1 (Homo sapiens) (UniProt Q8NER1); test: HTS Assay for Compounds that Act as Enhancers of the Vanilloid Receptor 1 (AID 488979)
# Method in brief: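 TRPV1-expressing cells loaded with Fluo-8 calcium dye; compounds added and calcium influx read kinetically for 3 min (agonist phase), then capsaicin at EC20 added and read 2 min more for enhancement. Fluorescence ex 480/em 520 nm.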
# [17] = target: ATPase family AAA domain-containing protein 5 (Homo sapiens) (UniProt Q96QE3); test: Validation screen for small molecules that inhibit ELG1-dependent DNA repair in human embryonic kidney (HEK293T) cells expressing luciferase-tagged ELG1 (AID 493107); also: nearly all actives have a fitted effect of over 70% in size; also: potency is read from the fitted curve at half-maximal effect
# Method in brief: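 Quantitative HTS in HEK293T cells carrying luciferase-tagged ELG1, stimulated with 5-fluorouridine alongside compound for 16 hr. Loss of luciferase signal marks inhibition of ELG1 response.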
# [18] = target: Tyrosyl-DNA phosphodiesterase 1 (Homo sapiens) (UniProt Q9NUW8); test: Confirmation Assay for Inhibitors of Tyrosyl-DNA Phosphodiesterase (TDP1) (AID 489007); settings: recombinant human TDP1 enzymatic activity, dose-response; also: potency is read from the fitted curve at half-maximal effect; nearly all actives have a fitted effect of over 40% in size
# Method in brief: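 Confirmation of primary-screen follow-ups in a qHTS format. Substrate cleavage by Tdp1 (1 nM) of a 3'-phosphotyrosine-FITC, 5'-biotin oligo (15 nM) was monitored as decreased AlphaScreen signal after a 5 min room-temperature reaction.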
# Sequence of D(1A) dopamine receptor (Homo sapiens) (P21728 whole entry, looked up): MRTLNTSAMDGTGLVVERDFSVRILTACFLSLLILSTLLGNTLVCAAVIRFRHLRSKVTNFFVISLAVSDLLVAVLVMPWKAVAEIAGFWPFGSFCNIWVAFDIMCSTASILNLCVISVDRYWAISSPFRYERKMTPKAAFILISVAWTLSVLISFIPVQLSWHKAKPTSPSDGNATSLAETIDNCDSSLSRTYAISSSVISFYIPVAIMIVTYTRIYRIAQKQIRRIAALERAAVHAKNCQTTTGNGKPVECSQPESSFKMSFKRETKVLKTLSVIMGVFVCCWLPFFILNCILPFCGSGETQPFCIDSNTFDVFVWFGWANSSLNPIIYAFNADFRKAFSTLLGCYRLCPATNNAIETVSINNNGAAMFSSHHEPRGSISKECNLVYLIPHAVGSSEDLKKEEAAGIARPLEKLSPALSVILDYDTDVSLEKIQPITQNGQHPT
# Sequence of Beta-2 adrenergic receptor (Homo sapiens) (P07550 whole entry, looked up): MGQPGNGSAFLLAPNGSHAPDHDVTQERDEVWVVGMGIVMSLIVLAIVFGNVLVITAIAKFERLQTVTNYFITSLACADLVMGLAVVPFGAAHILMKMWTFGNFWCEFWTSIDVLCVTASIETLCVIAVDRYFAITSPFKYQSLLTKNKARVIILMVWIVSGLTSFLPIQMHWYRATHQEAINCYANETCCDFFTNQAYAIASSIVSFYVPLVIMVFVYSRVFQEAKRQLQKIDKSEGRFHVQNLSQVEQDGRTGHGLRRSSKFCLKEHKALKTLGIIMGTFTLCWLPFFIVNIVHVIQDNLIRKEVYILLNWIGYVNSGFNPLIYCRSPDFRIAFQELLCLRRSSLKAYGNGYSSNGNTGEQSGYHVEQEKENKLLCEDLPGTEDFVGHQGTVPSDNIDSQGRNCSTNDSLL
# Sequence of Thyrotropin receptor (Homo sapiens) (P16473 whole entry, looked up): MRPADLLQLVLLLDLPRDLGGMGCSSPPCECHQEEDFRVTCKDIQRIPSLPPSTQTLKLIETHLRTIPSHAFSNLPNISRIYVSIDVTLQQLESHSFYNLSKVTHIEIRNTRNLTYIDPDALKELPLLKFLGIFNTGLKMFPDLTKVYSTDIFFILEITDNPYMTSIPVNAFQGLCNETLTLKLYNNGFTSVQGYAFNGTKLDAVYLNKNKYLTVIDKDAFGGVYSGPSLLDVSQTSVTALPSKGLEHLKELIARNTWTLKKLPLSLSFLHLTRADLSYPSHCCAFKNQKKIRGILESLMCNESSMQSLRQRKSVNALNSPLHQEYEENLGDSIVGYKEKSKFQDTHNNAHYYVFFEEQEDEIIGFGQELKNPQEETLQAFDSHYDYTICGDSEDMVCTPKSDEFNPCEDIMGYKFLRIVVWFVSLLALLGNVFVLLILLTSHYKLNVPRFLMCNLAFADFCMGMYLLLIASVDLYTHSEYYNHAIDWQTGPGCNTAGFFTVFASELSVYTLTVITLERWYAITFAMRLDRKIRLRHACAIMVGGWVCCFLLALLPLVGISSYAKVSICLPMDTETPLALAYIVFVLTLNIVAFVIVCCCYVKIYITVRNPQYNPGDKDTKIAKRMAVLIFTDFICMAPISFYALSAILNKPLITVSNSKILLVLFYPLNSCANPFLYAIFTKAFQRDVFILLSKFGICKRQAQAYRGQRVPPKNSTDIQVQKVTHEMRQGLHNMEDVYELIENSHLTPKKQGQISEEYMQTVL
# Sequence of Methanococcus maripaludis chaperonin (MmCpn) (Q6LX38 1-543): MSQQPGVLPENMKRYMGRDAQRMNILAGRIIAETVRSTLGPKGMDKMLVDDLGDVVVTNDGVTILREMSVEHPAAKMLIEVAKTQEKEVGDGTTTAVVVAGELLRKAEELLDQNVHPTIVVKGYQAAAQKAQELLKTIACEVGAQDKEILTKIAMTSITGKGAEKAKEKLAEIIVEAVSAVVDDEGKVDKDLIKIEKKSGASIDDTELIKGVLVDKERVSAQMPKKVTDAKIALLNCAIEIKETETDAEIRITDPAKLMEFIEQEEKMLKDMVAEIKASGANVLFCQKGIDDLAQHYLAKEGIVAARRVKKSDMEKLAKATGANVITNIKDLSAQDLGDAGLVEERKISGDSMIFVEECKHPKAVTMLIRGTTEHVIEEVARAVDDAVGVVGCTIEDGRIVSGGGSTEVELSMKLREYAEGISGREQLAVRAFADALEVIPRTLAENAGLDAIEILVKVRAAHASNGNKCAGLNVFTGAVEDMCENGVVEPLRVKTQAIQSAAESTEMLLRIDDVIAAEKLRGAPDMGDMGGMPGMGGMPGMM
# Sequence of Transient receptor potential cation channel subfamily V member 1 (Homo sapiens) (Q8NER1 whole entry, looked up): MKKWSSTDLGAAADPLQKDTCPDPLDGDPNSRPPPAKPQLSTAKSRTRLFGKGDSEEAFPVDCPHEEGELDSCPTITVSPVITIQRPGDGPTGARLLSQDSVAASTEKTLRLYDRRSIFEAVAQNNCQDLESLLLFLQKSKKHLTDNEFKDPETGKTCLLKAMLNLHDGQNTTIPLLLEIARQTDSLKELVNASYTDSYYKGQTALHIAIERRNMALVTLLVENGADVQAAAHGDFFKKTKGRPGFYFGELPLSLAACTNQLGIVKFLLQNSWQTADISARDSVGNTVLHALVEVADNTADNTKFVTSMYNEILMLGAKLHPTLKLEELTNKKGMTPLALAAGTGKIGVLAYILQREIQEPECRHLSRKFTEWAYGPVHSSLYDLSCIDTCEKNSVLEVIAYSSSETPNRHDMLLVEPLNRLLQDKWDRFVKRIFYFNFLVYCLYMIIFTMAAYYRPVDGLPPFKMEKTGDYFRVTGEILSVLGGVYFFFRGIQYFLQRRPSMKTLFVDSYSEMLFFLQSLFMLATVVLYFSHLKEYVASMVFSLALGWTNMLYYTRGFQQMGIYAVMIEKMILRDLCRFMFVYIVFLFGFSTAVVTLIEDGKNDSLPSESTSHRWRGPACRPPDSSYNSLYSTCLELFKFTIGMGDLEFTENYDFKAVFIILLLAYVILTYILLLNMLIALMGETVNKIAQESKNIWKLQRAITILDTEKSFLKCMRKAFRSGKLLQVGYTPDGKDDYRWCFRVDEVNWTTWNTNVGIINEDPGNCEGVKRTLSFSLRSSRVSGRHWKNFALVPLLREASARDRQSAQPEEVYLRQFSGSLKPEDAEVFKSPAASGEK
# Sequence of Thioredoxin reductase 1, cytoplasmic (Rattus norvegicus) (O89049 whole entry, looked up): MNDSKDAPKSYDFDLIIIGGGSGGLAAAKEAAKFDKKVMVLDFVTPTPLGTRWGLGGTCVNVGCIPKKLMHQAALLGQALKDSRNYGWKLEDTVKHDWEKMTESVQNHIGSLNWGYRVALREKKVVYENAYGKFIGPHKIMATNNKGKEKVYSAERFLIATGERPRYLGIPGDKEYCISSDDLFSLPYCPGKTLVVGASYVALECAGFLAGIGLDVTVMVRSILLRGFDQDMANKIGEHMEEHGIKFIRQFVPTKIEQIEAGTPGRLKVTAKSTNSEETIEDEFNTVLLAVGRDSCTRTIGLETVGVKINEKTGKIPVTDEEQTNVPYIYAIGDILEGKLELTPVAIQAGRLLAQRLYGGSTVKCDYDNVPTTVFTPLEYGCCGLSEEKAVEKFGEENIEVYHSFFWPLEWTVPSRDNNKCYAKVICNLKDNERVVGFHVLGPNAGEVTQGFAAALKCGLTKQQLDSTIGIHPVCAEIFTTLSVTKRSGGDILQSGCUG
# Sequence of M-phase phosphoprotein 8 (Homo sapiens) (Q99549 whole entry, looked up): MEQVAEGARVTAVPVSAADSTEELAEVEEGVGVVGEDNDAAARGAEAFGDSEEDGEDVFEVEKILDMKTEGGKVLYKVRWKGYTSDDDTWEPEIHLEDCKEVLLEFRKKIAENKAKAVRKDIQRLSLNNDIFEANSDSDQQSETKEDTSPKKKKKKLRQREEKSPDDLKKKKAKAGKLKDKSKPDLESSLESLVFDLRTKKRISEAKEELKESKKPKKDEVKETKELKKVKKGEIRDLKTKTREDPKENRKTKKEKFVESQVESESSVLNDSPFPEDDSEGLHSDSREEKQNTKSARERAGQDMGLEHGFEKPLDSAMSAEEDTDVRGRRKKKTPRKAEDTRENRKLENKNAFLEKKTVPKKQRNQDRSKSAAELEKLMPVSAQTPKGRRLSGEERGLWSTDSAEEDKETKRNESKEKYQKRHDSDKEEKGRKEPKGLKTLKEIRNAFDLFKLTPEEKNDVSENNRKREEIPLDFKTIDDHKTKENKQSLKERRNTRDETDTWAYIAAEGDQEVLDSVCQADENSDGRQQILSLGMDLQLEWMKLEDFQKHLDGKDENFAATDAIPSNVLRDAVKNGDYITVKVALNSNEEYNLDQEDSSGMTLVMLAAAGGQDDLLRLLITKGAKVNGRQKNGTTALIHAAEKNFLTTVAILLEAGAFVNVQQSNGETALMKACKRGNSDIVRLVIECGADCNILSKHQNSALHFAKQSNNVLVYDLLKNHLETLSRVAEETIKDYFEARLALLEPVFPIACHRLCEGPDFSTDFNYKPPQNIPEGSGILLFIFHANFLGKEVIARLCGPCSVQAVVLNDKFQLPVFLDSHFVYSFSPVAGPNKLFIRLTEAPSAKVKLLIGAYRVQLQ
# Sequence of Chromobox protein homolog 1 (Homo sapiens) (P83916 whole entry, looked up): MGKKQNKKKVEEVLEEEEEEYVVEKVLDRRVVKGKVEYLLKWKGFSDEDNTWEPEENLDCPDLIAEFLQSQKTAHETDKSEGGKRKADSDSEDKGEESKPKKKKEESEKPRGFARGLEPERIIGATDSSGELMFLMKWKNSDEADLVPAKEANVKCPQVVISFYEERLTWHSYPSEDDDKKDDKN
# Sequence of Thyrotropin-releasing hormone receptor (Homo sapiens) (P34981 whole entry, looked up): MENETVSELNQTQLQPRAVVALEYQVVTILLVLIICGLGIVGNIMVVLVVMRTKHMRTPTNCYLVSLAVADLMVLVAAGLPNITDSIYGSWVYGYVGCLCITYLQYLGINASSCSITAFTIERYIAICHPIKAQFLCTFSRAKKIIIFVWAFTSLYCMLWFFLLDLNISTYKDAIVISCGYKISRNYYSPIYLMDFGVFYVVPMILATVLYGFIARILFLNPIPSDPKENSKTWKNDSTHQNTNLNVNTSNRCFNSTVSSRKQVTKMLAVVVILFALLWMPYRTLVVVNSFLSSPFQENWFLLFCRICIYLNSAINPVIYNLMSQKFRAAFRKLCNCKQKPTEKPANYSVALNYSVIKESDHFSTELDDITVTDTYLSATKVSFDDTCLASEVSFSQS
Structure (SMILES),outcome [1],Potency [2],Potency [3],outcome [4],Potency [5],Potency [6],Potency [7],outcome [8],outcome [9],Potency [10],Potency [11],Potency [12],Potency [13],activation [14],Potency [15],outcome [16],Potency [17],Potency [18]
O=C(c1ccc2c(c1)OCCO2)N1CCCCC1,inactive,inactive,inactive,inactive,inactive,inactive,inactive,inactive,inactive,inactive,inactive,inactive,inactive,-0.312% (inactive),,,,
N[C@@H](Cc1c[nH]c2ccccc12)C(=O)O,inactive,inactive,inactive,inactive,,inactive,inactive,inactive,inactive,,inactive,inactive,inactive,-0.125% (inactive),inactive,inactive,inactive,
Cc1nc2c(OCc3ccccc3)cccn2c1CC#N,inactive,inactive,inactive,,inactive,inactive,inactive,inactive,inactive,inactive,inactive,inactive,inactive,,inactive,inactive,,
CC(C)C[C@H](NC(=O)C1OC1C(=O)O)C(=O)NCCCCN=C(N)N (stereo partly drawn),inactive,2.33 µM (active),5.86 µM (active),,inactive,inactive,inactive,inactive,inactive,inactive,inactive,inactive,inactive,,0.006 µM (active),inactive,inactive,
C[C@H](O)C(=O)C1=Nc2c(nc(N)[nH]c2=O)NC1,inactive,inactive,inactive,inactive,inactive,,inactive,inactive,inactive,,inactive,inactive,inactive,,inactive,inactive,,
O=c1ccc2c(OCCCCc3ccccc3)c3ccoc3cc2o1,inactive,,inactive,inactive,inactive,inactive,inactive,inactive,inactive,inactive,inactive,inactive,inactive,-9.69% (inactive),inactive,inactive,inactive,
NC(=O)c1cc[n+](CC2=C(C(=O)O)N3C(=O)[C@@H](NC(=O)[C@@H](c4ccccc4)S(=O)(=O)[O-])[C@H]3SC2)cc1,inactive,inactive,inactive,,,inactive,inactive,inactive,inactive,inactive,inactive,inactive,inactive,13.1% (inactive),,inactive,,4.47 µM (active)
O=C(N[C@@H](Cc1ccccc1)C(=O)CCl)OCc1ccccc1,inactive,,inactive,,21.2 µM (active),inactive,inactive,inactive,inactive,inactive,inactive,,inactive,-3.75% (inactive),inactive,inactive,8.2 µM (active),
COc1ccc2c(c1)c(CC(=O)O)c(C)n2Cc1ccc(Cl)cc1,inactive,10.4 µM (active),,inactive,inactive,inactive,inactive,inactive,inactive,inactive,inactive,inactive,inactive,,0.0067 µM (active),inactive,inactive,
CCn1c(=O)[nH]c2cc(Cl)c(Cl)cc21,inactive,inactive,inactive,,inactive,,inactive,inactive,inactive,inactive,inactive,inactive,,1.69% (inactive),inactive,inactive,,
O=C1Nc2ccc(I)cc2/C1=C/c1cc(Br)c(O)c(Br)c1,inactive,,inactive,inactive,,,14.1 µM (active) and 9.47 µM (active),inactive,inactive,,inactive,,inactive,8.19% (inactive),11.2 µM (active),inactive,inactive,
N=C(N)c1ccc(OCCCCCOc2ccc(C(=N)N)cc2)cc1 (tested in a mixture with another compound),inactive,,0.185 µM (active),inactive,inactive,inactive,inactive,inactive,inactive,inactive,inactive,inactive,inactive,1.31% (inactive),inactive,inactive,,
NC(=O)CC[C@H](N)C(=O)O,inactive,,inactive,inactive,inactive,inactive,inactive,inactive,inactive,inactive,inactive,inactive,inactive,-0.625% (inactive),inactive,inactive,inactive,
NCC(O)C1CCCCCCC1 (stereo not drawn),inactive,inactive,,inactive,inactive,inactive,inactive,inactive,inactive,inactive,inactive,inactive,inactive,1% (inactive),inactive,inactive,,
Nc1ncnc2c1c(-c1ccc(Oc3ccccc3)cc1)cn2C1CCCC1,inactive,7.38 µM (active),9.28 µM (active),,inactive,inactive,,inactive,inactive,inactive,,,inactive,-5.06% (inactive),,inactive,,
C=CCN1CCc2c(cc(O)c(O)c2Cl)C(c2ccccc2)C1 (stereo not drawn),inactive,3.7 µM (active),,inactive,,inactive,39.8 µM (active) and inactive,inactive,inactive,,inactive,,inactive,-5.75% (inactive),,inactive,inactive,
CN(C)S(=O)(=O)c1ccc2c(c1)/C(=C/c1cc3c([nH]1)CCCC3)C(=O)N2,inactive,3.7 µM (active),,inactive,,inactive,17.8 µM (active) and inactive,inactive,inactive,,inactive,inactive,,26.3% (inactive),,,,
CCCn1c(=O)c2[nH]c(C3CCCC3)nc2n(CCC)c1=O,inactive,,inactive,inactive,inactive,inactive,inactive,inactive,inactive,inactive,inactive,inactive,inactive,,inactive,inactive,,
CCN(CC)CCCCCCCCOC(=O)c1cc(OC)c(OC)c(OC)c1,inactive,18.5 µM (active),,inactive,inactive,inactive,inactive,inactive,inactive,inactive,inactive,inactive,,1.25% (inactive),inactive,inactive,inactive,
NCC(O)c1ccc(O)c(O)c1 (stereo not drawn),inactive,inactive,inactive,,,2.99 µM (active),22.4 µM (active) and inactive,inactive,,inactive,inactive,14.1 µM (active),inactive,,,inactive,,
CC(=O)N[C@@H](Cc1c[nH]c2ccccc12)C(=O)OCc1cc(C(F)(F)F)cc(C(F)(F)F)c1,inactive,inactive,inactive,,inactive,inactive,inactive,inactive,inactive,inactive,inactive,inactive,inactive,2.62% (inactive),,inactive,inactive,
CCCC[C@@]1(C2CCCC2)Cc2cc(OCC(=O)O)c(Cl)c(Cl)c2C1=O,inactive,inactive,,,inactive,inactive,inactive,inactive,inactive,,inactive,inactive,inactive,1.19% (inactive),inactive,inactive,inactive,
CCCc1c(-c2ccc(O)cc2)nn(-c2ccc(O)cc2)c1-c1ccc(O)cc1,inactive,,inactive,inactive,inactive,inactive,inactive,inactive,inactive,inactive,inactive,,inactive,2.12% (inactive),,inactive,inactive,
CN1CCN(c2nc3cc(C(F)(F)F)ccc3n3cccc23)CC1,inactive,,8.28 µM (active),inactive,inactive,inactive,inactive,inactive,inactive,inactive,inactive,,inactive,1.06% (inactive),,inactive,inactive,
CCCCCCCCCC(=O)NC(CN1CCOCC1)[C@H](O)c1ccccc1 (stereo partly drawn),inactive,,,inactive,inactive,inactive,inactive,inactive,inactive,,inactive,inactive,inactive,0.812% (inactive),inactive,,inactive,
O=C(O)c1ccccc1Nc1ccccc1,inactive,,inactive,inactive,inactive,inactive,inactive,inactive,inactive,inactive,inactive,inactive,inactive,,,inactive,inactive,
